Assay in all cases: DAPPL (digital affinity profiling via proximity ligation, sequencing); 10 mM Tris-HCl pH 7.5, 50 mM NaCl, 1 mM DTT, 4% glycerol, room temperature, 30 min; GST-TFs on glutathione beads, 16-mer random dsDNA library, 0.1% formaldehyde crosslink after washing; high values mean tight binding
For one assay, the target named is T1, FEV (Homo sapiens, UniProt Q99581 1-238).
T1 sequence: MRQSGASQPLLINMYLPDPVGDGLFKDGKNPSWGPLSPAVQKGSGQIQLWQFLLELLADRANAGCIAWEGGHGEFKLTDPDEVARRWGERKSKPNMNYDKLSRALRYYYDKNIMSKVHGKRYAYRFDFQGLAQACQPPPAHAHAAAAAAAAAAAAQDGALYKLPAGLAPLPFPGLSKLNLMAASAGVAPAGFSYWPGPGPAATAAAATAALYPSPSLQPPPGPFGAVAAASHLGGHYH
The following applies: protein: recombinant; tags: N-terminal GST; dsDNA, one strand shown. Summed up:
(§1)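 Each value of binding signal is a hexamer's read frequency for a factor divided by the same hexamer's frequency in the tag-only sample. Barcoded, bead-captured GST fusions of human transcription factors made in yeast were pooled with that sample and incubated with 200 nmole of a random double-stranded 16-mer DNA library in Tris/NaCl/DTT/glycerol buffer at room temperature for 30 min. Washing, 0.1% formaldehyde crosslinking, proximity ligation, PCR and Illumina NextSeq500 sequencing followed.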

The target of the next assay is ETV5 (Homo sapiens, UniProt P41161 1-510). Particulars: protein: recombinant; tags: N-terminal GST; dsDNA, one strand shown. Summed up: as §1
Another assay concerns the target HSF1 (Homo sapiens, UniProt Q00613 1-529). Particulars: protein: recombinant; tags: N-terminal GST; chain copies: 3; dsDNA, one strand shown. Summed up:
as §1

A further assay deals with T2, SPIC (Homo sapiens, UniProt Q8N5J4 1-248).
T2 sequence: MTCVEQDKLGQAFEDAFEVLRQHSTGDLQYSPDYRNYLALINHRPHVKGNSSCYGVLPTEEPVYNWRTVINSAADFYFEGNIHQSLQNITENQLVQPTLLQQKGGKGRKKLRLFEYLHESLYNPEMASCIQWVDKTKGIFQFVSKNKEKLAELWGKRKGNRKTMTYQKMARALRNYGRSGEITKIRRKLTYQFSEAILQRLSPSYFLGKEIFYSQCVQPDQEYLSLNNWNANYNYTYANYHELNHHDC
The following applies: protein: recombinant; tags: N-terminal GST; dsDNA, one strand shown. Summed up: as §1

The next assay addresses ELF4 (Homo sapiens, UniProt Q99607 1-663). The following applies: protein: recombinant; tags: N-terminal GST; dsDNA, one strand shown. Summed up:
as §1

A further assay addresses T3, ELK4 (Homo sapiens, UniProt P28324-2 1-405).
T3 sequence: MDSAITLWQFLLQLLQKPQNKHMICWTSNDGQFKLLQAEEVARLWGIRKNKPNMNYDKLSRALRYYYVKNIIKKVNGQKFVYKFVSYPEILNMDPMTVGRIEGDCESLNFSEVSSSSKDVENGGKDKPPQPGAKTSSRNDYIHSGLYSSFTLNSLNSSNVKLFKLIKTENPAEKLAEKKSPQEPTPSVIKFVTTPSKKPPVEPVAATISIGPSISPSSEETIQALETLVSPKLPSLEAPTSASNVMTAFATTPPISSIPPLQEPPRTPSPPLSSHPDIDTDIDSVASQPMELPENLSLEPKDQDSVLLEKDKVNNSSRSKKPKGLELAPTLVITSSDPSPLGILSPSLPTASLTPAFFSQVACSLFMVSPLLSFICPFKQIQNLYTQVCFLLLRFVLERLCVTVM
The following applies: protein: recombinant; tags: N-terminal GST; dsDNA, one strand shown. Summed up: as §1

For the next assay, the target named is T4, ETV2 (Homo sapiens, UniProt O00321 1-342).
T4 sequence: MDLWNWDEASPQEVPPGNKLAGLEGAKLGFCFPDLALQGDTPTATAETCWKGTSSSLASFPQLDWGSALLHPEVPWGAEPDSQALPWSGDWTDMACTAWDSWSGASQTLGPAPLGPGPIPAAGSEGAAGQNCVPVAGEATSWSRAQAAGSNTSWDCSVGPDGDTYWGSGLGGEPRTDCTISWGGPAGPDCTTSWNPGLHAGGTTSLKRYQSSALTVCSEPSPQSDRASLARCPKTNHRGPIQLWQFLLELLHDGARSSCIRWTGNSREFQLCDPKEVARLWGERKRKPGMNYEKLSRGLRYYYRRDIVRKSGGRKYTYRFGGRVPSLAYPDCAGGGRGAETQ
The following applies: protein: recombinant; tags: N-terminal GST; dsDNA, one strand shown. Summed up: as §1

A further assay concerns the target T5, ELF3 (Homo sapiens, UniProt P78545 1-371).
T5 sequence: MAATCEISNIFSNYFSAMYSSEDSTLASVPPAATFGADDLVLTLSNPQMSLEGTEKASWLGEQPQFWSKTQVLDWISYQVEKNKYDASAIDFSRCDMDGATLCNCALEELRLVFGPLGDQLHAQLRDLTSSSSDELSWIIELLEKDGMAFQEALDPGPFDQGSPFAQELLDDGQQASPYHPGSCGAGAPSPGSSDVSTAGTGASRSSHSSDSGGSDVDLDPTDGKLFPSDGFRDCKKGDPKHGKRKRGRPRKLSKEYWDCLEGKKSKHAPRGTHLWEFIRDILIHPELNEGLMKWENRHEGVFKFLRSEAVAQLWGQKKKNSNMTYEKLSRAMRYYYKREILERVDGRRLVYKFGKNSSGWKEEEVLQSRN
The following applies: protein: recombinant; tags: N-terminal GST; dsDNA, one strand shown. Summed up: as §1

For a further assay, the target named is CRX (Homo sapiens, UniProt O43186 1-299). The following applies: protein: recombinant; tags: N-terminal GST; dsDNA, one strand shown. Summed up:
as §1

Another assay deals with ETV1 (Homo sapiens, UniProt P50549 1-477). The following applies: protein: recombinant; tags: N-terminal GST; dsDNA, one strand shown. Summed up:
as §1

For a further assay, the target named is T6, ERF (Homo sapiens, UniProt P50548 1-548).
T6 sequence: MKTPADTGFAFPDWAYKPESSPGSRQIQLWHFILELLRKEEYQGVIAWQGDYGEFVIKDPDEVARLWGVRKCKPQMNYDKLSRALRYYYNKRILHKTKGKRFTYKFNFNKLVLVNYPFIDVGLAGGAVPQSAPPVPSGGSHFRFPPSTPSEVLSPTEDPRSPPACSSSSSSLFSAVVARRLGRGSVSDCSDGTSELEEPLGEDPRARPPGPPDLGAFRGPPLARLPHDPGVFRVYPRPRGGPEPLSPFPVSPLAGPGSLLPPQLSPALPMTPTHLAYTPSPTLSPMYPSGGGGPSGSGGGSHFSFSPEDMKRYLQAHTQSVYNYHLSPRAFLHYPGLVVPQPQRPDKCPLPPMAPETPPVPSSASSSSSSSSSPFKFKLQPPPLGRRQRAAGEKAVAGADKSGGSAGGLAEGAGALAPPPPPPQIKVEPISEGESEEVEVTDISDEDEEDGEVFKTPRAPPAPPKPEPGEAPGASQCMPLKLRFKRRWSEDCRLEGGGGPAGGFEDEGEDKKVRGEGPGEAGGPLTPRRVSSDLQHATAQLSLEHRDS
The following applies: protein: recombinant; tags: N-terminal GST; dsDNA, one strand shown. Summed up:
as §1

For another assay, the target named is T7, ETV3L (Homo sapiens, UniProt Q6ZN32 1-361).
T7 sequence: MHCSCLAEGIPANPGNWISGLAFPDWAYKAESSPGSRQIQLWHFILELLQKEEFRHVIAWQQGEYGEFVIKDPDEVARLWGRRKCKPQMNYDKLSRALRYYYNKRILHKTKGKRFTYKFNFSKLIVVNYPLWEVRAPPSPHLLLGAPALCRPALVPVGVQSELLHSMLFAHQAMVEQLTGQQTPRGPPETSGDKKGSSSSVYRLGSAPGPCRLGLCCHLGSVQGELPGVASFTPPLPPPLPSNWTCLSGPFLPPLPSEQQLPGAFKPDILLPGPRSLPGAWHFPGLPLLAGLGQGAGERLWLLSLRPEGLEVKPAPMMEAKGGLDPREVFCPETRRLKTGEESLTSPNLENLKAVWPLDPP
The following applies: protein: recombinant; tags: N-terminal GST; dsDNA, one strand shown. Summed up: as §1

The target of the next assay is T8, ETS2 (Homo sapiens, UniProt P15036 1-469).
T8 sequence: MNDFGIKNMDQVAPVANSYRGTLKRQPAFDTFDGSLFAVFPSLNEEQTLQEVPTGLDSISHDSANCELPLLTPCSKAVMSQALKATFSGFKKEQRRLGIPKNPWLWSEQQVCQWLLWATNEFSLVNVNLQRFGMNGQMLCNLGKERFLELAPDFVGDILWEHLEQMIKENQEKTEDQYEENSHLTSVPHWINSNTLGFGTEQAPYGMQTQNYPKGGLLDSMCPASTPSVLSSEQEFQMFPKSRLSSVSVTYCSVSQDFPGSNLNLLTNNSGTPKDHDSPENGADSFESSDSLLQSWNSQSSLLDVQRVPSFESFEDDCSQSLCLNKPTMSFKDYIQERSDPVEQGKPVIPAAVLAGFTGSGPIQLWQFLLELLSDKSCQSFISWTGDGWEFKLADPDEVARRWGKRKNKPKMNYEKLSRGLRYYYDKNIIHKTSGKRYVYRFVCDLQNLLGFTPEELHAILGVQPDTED
The following applies: protein: recombinant; tags: N-terminal GST; dsDNA, one strand shown. Summed up: as §1

For another assay, the target named is T9, SPDEF (Homo sapiens, UniProt O95238 1-335).
T9 sequence: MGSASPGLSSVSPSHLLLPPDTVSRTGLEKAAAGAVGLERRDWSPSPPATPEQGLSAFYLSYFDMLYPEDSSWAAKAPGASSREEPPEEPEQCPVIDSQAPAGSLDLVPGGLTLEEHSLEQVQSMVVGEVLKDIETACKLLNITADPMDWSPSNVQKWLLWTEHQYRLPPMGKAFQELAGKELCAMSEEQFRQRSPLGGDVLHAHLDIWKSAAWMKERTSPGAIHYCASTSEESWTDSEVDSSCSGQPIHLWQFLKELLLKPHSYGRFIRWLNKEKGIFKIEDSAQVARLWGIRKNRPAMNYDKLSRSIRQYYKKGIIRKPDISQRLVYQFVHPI
Particulars: protein: recombinant; tags: N-terminal GST; dsDNA, one strand shown. Summed up:
as §1

In a further assay the target is T10, ETV7 (Homo sapiens, UniProt Q9Y603 1-341).
T10 sequence: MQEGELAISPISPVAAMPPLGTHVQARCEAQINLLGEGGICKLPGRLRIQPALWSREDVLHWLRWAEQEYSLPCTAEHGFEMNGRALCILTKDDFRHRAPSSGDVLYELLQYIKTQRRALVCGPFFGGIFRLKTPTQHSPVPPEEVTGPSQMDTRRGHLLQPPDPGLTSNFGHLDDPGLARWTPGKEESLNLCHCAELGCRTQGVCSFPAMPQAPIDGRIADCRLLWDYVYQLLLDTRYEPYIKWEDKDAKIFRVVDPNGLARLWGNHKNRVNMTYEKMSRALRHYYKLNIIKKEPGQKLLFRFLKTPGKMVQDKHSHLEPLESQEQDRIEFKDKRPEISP
Particulars: protein: recombinant; tags: N-terminal GST; dsDNA, one strand shown. Summed up: as §1

The next assay has as its target T11, ELF5 (Homo sapiens, UniProt Q9UKW6-2 1-255).
T11 sequence: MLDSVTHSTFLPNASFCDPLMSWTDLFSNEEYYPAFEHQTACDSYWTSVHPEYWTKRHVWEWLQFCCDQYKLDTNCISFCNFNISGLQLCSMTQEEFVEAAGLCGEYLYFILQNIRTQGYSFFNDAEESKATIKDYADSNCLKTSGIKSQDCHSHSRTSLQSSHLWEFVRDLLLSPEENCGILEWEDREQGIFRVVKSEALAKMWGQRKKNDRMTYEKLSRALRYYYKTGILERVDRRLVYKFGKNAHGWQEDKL
Particulars: protein: recombinant; tags: N-terminal GST; dsDNA, one strand shown. Summed up: as §1

The target of another assay is T12, ETV3 (Homo sapiens, UniProt P41162-2 1-143).
T12 sequence: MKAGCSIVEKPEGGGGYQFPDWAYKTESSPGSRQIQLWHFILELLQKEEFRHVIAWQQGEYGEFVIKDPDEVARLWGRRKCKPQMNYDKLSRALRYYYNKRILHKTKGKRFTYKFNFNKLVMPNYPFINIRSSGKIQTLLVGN
The following applies: protein: recombinant; tags: N-terminal GST; dsDNA, one strand shown. Summed up:
as §1

For the next assay, the target named is ETV6 (Homo sapiens, UniProt P41212 1-452). Particulars: protein: recombinant; tags: N-terminal GST; dsDNA, one strand shown. Summed up:
as §1

Sequence of ETV5 (P41161 whole entry): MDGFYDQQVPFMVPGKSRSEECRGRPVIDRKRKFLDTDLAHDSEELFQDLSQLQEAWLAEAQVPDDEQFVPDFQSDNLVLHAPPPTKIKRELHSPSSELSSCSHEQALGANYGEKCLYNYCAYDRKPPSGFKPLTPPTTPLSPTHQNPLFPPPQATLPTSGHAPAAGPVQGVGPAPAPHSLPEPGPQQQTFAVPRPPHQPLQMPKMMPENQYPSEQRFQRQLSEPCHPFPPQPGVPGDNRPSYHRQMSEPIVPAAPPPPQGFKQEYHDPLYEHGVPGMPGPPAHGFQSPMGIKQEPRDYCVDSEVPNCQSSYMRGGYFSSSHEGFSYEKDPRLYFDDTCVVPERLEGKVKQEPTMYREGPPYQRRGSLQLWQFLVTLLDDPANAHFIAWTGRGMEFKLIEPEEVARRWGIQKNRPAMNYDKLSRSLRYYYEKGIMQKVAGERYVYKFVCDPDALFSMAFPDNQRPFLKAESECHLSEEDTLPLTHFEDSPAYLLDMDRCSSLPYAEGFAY
Sequence of CRX (O43186 whole entry): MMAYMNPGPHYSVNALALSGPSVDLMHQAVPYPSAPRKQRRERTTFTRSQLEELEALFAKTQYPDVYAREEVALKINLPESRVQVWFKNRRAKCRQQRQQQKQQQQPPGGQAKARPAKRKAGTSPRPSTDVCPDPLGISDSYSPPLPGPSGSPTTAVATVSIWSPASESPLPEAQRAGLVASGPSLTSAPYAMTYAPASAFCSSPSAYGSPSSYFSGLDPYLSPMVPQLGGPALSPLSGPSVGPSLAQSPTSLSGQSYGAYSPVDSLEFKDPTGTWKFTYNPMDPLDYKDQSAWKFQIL
Sequence of ELF4 (Q99607 whole entry): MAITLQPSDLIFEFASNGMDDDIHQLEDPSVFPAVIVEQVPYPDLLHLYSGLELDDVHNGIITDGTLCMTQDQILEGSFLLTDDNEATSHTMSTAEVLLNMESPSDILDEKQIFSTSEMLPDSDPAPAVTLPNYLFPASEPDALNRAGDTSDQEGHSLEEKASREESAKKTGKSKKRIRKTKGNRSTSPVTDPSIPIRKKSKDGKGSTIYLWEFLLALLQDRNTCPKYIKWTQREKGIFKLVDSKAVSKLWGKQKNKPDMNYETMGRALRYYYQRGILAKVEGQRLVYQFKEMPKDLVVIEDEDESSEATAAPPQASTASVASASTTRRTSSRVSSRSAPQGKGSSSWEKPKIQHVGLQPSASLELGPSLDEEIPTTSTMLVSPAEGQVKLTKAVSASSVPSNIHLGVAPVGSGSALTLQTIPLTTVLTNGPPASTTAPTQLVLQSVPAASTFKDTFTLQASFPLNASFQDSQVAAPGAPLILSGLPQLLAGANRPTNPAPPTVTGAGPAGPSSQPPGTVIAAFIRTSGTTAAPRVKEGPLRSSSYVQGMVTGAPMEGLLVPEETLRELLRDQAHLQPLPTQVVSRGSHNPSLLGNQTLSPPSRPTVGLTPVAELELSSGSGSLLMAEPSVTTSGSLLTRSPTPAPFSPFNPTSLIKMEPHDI
Sequence of HSF1 (Q00613 whole entry): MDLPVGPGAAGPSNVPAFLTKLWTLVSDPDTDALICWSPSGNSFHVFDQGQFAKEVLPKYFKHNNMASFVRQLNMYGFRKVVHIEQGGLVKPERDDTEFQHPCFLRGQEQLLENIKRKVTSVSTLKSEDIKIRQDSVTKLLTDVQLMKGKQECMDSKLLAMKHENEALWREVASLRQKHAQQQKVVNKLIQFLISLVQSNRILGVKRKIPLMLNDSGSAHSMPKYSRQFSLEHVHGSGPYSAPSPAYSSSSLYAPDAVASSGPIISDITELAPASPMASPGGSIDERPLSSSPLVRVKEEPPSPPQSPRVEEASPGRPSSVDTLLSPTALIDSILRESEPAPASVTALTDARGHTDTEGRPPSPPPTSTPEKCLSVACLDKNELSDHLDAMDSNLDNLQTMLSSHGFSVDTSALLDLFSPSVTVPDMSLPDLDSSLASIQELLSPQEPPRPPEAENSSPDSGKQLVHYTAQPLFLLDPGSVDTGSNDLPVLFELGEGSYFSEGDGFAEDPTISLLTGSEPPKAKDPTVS
Sequence of ETV1 (P50549 whole entry): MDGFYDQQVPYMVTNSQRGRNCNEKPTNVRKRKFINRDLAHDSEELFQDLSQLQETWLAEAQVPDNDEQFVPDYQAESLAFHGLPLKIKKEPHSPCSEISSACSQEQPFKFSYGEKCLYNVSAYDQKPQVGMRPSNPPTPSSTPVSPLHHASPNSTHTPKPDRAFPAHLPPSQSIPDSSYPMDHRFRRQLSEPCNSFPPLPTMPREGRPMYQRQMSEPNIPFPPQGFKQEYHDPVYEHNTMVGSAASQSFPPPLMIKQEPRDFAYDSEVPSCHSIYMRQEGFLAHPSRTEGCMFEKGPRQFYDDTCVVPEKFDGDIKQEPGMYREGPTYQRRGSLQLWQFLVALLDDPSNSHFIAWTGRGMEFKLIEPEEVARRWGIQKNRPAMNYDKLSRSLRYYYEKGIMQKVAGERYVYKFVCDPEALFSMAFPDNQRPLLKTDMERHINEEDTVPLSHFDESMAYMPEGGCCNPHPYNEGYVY
Sequence of ETV6 (P41212 whole entry): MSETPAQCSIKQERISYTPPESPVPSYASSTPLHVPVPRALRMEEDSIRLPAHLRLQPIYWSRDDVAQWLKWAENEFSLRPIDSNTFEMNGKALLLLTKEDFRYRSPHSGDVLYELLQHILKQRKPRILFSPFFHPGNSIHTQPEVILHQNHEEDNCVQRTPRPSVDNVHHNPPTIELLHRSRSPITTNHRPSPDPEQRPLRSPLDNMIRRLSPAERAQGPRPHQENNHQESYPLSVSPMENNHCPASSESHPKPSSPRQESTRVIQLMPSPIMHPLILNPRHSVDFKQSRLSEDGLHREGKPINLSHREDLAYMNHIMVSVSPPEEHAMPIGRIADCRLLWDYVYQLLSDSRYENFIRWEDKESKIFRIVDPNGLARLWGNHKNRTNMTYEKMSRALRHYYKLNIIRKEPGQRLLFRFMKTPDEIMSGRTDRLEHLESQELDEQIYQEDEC

On to ATGACA, for which the binding signal in the assay with FEV was 1.22 fold enrichment (6-mer frequency, TF over GST control); in the assay with ETV5 it was 1.29 fold enrichment (6-mer frequency, TF over GST control); with HSF1 it was 1.09 fold enrichment (6-mer frequency, TF over GST control); with SPIC, 1.14 fold enrichment (6-mer frequency, TF over GST control); in the assay with ELF4, 1.32 fold enrichment (6-mer frequency, TF over GST control); with ELK4, 1.19 fold enrichment (6-mer frequency, TF over GST control). For the same sequence, the binding signal is 1.19 fold enrichment (6-mer frequency, TF over GST control) in the assay with ETV2; 1.33 fold enrichment (6-mer frequency, TF over GST control) with ELF3; 1.09 fold enrichment (6-mer frequency, TF over GST control) with CRX; 1.28 fold enrichment (6-mer frequency, TF over GST control) in the assay with ETV1; 1.31 fold enrichment (6-mer frequency, TF over GST control) in the assay with ERF; 1.28 fold enrichment (6-mer frequency, TF over GST control) with ETV3L. In addition, the binding signal in the assay with ETS2 is 1.33 fold enrichment (6-mer frequency, TF over GST control); with SPDEF, 1.31 fold enrichment (6-mer frequency, TF over GST control); with ETV7, 1.44 fold enrichment (6-mer frequency, TF over GST control); in the assay with ELF5, 1.24 fold enrichment (6-mer frequency, TF over GST control); with ETV3, 1.39 fold enrichment (6-mer frequency, TF over GST control); with ETV6, 1.34 fold enrichment (6-mer frequency, TF over GST control).

For the origin of these results see paper PMC7862700, “An all-to-all approach to the identification of sequence-specific readers for epigenetic DNA modifications on cytosine”.
